# The campaign covered roughly 69,000 compounds. About 420 (0.61%) showed an effect of 50% or more. The sample as a whole holds a higher share of strong results than the screen did.
# Biological target: T1, Histidine--tRNA ligase (Leishmania infantum) (UniProt A4I591)
# T1 sequence (whole entry): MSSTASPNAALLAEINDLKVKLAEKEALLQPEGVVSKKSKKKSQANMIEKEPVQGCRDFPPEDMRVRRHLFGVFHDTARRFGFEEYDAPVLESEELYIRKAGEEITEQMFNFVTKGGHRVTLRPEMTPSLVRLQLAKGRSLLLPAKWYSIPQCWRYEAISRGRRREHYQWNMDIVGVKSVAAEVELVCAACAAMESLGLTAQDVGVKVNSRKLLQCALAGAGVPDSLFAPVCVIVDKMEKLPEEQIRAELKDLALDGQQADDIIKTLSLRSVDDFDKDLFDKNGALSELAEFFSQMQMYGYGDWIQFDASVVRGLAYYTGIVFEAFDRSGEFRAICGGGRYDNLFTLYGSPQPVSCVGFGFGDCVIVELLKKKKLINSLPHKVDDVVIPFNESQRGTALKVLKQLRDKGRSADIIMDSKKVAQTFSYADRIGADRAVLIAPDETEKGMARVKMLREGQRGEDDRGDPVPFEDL
# Assay: Leishmania infantum Histidine tRNA synthetase (LdHisRS)
# Format: functional
# Parameters: scale not given: in the data most compounds retested in dose-response had high values
# Conditions: 30 µM
row,SMILES,Percent Effect [%]
1,CCOc1cccc(C2CC(=O)NCc3nc(N4CCCC4)sc32)c1 (stereo not drawn),24.7
2,O=C(O)[C@]12CCCN(Cc3ccsc3)C[C@H]1CN(c1ncccn1)C2,10.5
3,Cn1nc2c(cc1=O)CN(Cc1nc(N)c3ccccc3n1)CC2,43.5
4,Cc1noc(C(C)Nc2ccc3oc(C(C)C)nc3c2)n1 (stereo not drawn),106
5,O=C(c1ccco1)N1CC[C@@H]2O[C@@H](COCC3CCOCC3)CC[C@@H]21,-0.84
6,CN(C)C(=O)CN1CC[C@H]2CN(C3CCOCC3)C[C@@H]2C1=O,11.7
7,COC[C@@]12CCC[C@@H]1CN(C(=O)CN(C)C)C2,5.77
8,CCc1ncc2c(n1)CN(Cc1nc(-c3ccccn3)no1)CC2,22.7
9,Cc1ncsc1CN1C[C@@H]2CN(S(C)(=O)=O)CCO[C@@H]2C1,20
10,CNC(=O)NC(=O)CN1CCN(CC2CC2)c2ccccc21,31.2
11,c1ccc(COC[C@H]2CC[C@H]3[C@H](CCN3Cc3ccccn3)O2)nc1,10
12,Cc1ccc(CN2CC[C@H]3C[C@@H](c4nc(C5CC5)cs4)O[C@@H]3C2)o1,19.8
13,NC[C@H]1CC[C@H](C(NC(=O)C2CC2)c2ccccn2)CC1 (stereo partly drawn),18.8
14,Cc1cc(-c2nn(C)c(Cl)c2CN2CC[C@H](CO)[C@@H](O)C2)no1,2.78
15,CNC(=O)CN1CC[C@H]2CN(C(=O)c3cc[nH]n3)C[C@H]2C1,16.7
16,NCC1CCN(C2CCN(c3ccc(-c4ccco4)cc3)CC2)C1 (stereo not drawn),64.3
17,Cc1cc(F)ccc1NC(=O)Cn1cc(C(=O)O)ccc1=O,21.7
18,COc1ccc(C(C)C)cc1C1CC(=O)NCc2nc(N(C)C)sc21 (stereo not drawn),31.2
19,CCCn1nc2c(cc1=O)CN(CC1CCCCO1)CC2 (stereo not drawn),79.5
20,CCS(=O)(=O)NC[C@]12COC[C@H]1CN(CCc1ccccc1)C2,2.63
21,CN1CCO[C@@H]2CN(C(=O)NCc3cccc(F)c3)CC[C@@H]2C1,4.54
22,Cc1noc([C@H]2C[C@H]3OCC[C@H]3N(C3CCC3)C2)n1,-1.06
23,CN(C)c1nc2c(c(N3CCc4c(c(CO)nn4C)C3)n1)CCNC2,11.4
24,O=C1CC(c2ccc(O)cc2)c2sc(C(=O)O)c(-c3ccccc3)c2N1 (stereo not drawn),20.8
25,Cc1nc(CN2C[C@@H]3CN(C(=O)NC(C)C)C[C@@H]3C2=O)cs1,2.94
26,Cn1cccc(NC(=O)NCCc2cccc(O)c2)c1=O,55
27,O=C1CC[C@]2(CC[C@@H](NC3CCOCC3)CC2)N1Cc1ccccc1,7.77

row,SMILES,Percent Effect [%]
1,CN1[C@H]2CC[C@@H]1CN(C(=O)c1nnc3n1CCCC3)CC2,8.89
2,c1cc2nccc(CC3CCCN(Cc4c[nH]cn4)CC3)c2cn1 (stereo not drawn),24.7
3,CC(C)(C)c1ccc(OCC(=O)O)c(CN2C[C@H]3C[C@H](O)C[C@H]3C2)c1,14.5
4,c1cc(-c2ccc3c(c2)CCC32CCNCC2)ccn1,53.5
5,Cn1ncc2c1NC(=O)CC2c1ccccc1Br (stereo not drawn),-2.5
6,CC(C)NC(=O)c1nc2c(s1)CCCN2Cc1ccccc1,38.5
7,COc1cccc(C2CC(=O)Nc3nc(N4CCCCC4)sc32)c1OC (stereo not drawn),120
8,CC(C)c1nc2cc(NC(=O)Cn3ccc(=O)[nH]c3=O)ccc2o1,14
9,c1ccc2sc(N3CCN(c4ncnc5c4CCC5)CC3)nc2c1,14.3
10,Cc1cccc(CO[C@@H]2C[C@H]3CN(C(=O)c4cnccn4)CCN3C2)n1,12.3
11,CNC(=O)[C@@H]1COC[C@H]2CN(C(=O)c3ccc(OC)cc3)C[C@H]21,8.77
12,Cc1ccc(C(=O)N2C[C@H]3CCC[C@@]3(COc3ccccn3)C2)nc1,16.4
13,COc1cc(CCO)c(OC)c2c1OCO2,51.7
14,Cc1cc(N2CCC(C(=O)N(C)C)CC2)nc(-c2ccncc2)n1,17.1
15,O=C(CCO)N1CCC2(CCc3ccc(-c4ccoc4)cc32)CC1,22.4
16,COc1ccccc1-n1cc(CN2CCN(C)[C@@H]3CS(=O)(=O)C[C@@H]32)cn1,17.1
17,Cc1cc(N2CCC(O)CC2)nc(C2CCCN2C)n1 (stereo not drawn),54.9
18,COc1ccccc1CC(=O)N1CC[C@H](O)[C@]2(CCCO2)C1,18.8
19,N#Cc1c(SCCN2CCCCC2)sc2c(O)cc(O)nc12,24.7
20,Cc1nnc(N2CCc3cncnc3C2)c(C#N)c1C,65.3
21,O=C(O)c1c[nH]c2cc(NS(=O)(=O)c3cccc(F)c3F)ccc12,36.5
22,O=C(NC[C@H]1CC[C@H](c2ccnc3ncnn32)CC1)c1ccccn1,7.04
23,O=C(C1CCC1)N1CCN(Cc2ccc(F)cc2)[C@H]2CS(=O)(=O)C[C@H]21,17.8
24,CCn1nc(C)cc1C(=O)N1CC[C@H](OC)[C@H]2CN(CC3CC3)C[C@H]21,3.95
25,O=C(c1cc(-c2ccco2)nc2c(Cl)cccc12)N1CCS(=O)(=O)CC1,15
26,CC(=O)N1CCO[C@@H]2CN(S(=O)(=O)c3cccs3)CC[C@@H]2C1,5.66

# Reference: ChEMBL document CHEMBL3988442, “University of Dundee, Small-Polar-MMV Screening Library” (2021)
